# An excerpt weighted towards active compounds, which were near 3.7% of everything screened.
# ATXN2 expr inh: inhibitors of ATXN2 expression; Potency, µM (top dose mostly 57 µM), for inactives: top-dose activity change, negative = inhibition, actives largely listed as inhibitors; AID 1745845; HEK-293 ATXN2-luciferase reporter, luminescence, 24 h; 360,000 tested, 0.72% active; also: % is scaled to controls: 0 for no effect and ±100 for the full control effect; nearly all actives have a fitted effect of over 55% in size
#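 qHTS (up to 57 uM final) was run with 24 h compound exposure of reporter cells at 37 °C. Each well was multiplexed: SteadyGlo luminescence measured ATXN2-luciferase expression after a fluorogenic Gly-Phe-AFC viability readout (25 uM final).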
# S2 tox: reduces viability in counter-screen for ATXN expression inhibitors; S2 cells (HEK-293 line with an ATXN2-luciferase reporter) viability, CellTiter-Fluor protease fluorescence, 24 h; Potency, µM (top dose mostly 56.7 µM), usual class: cytotoxic; 400,000 tested, 0.49% active; AID 651635; also: nearly all actives have a fitted effect of over 40% in size
# TGFb inhibitor: TGF-b pathway inhibition. AID 588855. Potency, µM (top dose mostly 46.1 µM), for the others: top-dose activity, negative = inhibition, usual class: inhibitors. 410,000 tested, 1.2% active. HepG2 CAGA-GFP TGF-b/SMAD3 reporter, GFP fluorescence, 18 h; TGF-beta stimulated, 500 pg/mL final; also: % is scaled to controls: 0 for no effect and ±100 for the full control effect; nearly all actives have a fitted effect of over 65% in size
#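 Smad-responsive CAGA-GFP expression was quantified in HEPG2 cells exposed to compounds and 500 pg/mL final TGF-beta for 18 h at 37 degrees C; unstimulated wells defined full inhibition.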
# GLP1R ag: GLP-1 receptor (human) agonism; P43220; HEK293 GLP-1R CRE-luciferase, luminescence, 4-6 h; cells express a hypersensitive GLP-1R form; Potency, µM (highest dose often 45.6 µM), without a hit: top-dose activation, usual class: activators; 380,000 tested, 0.007% active; AID 624172; also: % of control where 0% means no effect
# Target sequence (P43220 whole entry, looked up): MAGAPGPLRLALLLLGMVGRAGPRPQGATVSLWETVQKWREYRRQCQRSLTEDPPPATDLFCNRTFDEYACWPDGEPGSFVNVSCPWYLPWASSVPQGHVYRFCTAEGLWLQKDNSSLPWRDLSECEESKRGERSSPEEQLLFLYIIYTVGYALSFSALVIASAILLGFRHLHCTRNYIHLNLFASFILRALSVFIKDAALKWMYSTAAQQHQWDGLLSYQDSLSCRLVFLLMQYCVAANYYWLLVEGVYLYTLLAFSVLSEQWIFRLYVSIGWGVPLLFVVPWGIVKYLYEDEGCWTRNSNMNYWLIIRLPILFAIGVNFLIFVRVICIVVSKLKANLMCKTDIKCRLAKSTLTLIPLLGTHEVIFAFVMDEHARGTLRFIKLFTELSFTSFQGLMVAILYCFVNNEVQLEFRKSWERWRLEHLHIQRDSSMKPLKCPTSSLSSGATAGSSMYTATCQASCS
# HepG2 tox-1: HepG2 cytotoxicity, counter-screen for TGF-b inhibitors | HepG2 CAGA-GFP viability, ATP luminescence, 18 h | Potency, µM (titrated, usually from 46.1 µM), for the others: top-dose activity change, negative = cytotoxicity, actives largely listed as cytotoxic | 410,000 tested, 0.76% active
#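 HepG2 CAGA-GFP cells (1000/well, DMEM with 1% FBS) received compound, then TGF-beta at 500 pg/mL final, and were incubated 18 hours at 37 degrees C. Viability was read by CellTiter-Glo luminescence. Media-only wells were set as complete cell-killing and DMSO as no toxicity.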
# GLP1R inv ag: GLP-1 receptor (human) inverse agonism. HEK293 GLP-1R CRE-luciferase, luminescence, 24 h; GLP-1R form is constitutively active. Potency, µM (titrated, usually from 38.3 µM), for inactives: at the top dose activity change, negative = inhibition, most hits filed as inhibitors. 410,000 tested, 1.6% active. AID 624417; also: % is scaled to controls: 0 for no effect and ±100 for the full control effect; nearly all actives have a fitted effect of over 55% in size
#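 HEK293 cells stably co-expressing a cAMP-responsive luciferase reporter and constitutively active GLP-1R were seeded, incubated 12 h, then exposed to compounds for 24 h at 37 C. Luminescence was read 12 min after detection reagent; inverse agonists lower signal.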
# TGFb confirm: confirmation of TGF-b signaling inhibitors in HepG2 reporter cells. shares compounds with TGFb inhibitor. HepG2 CAGA-GFP TGF-b reporter, GFP fluorescence, 18 h; cells stimulated with TGF-beta, 500 pg/mL. Potency, µM (series often up to 46.1 µM), for the others: at the highest dose activity, negative = inhibition, most hits filed as inhibitors. 1,600 tested, 63% active. AID 720534; also: % is scaled to controls: 0 for no effect and ±100 for the full control effect; nearly all actives have a fitted effect of over 65% in size
# HepG2 tox-2: HepG2 cytotoxicity, TGF-b inhibitor counterscreen | shares compounds with TGFb inhibitor | HepG2 CAGA-GFP viability, ATP luminescence, 18 h; cells stimulated with TGF-beta, 500 pg/mL | Potency, µM (top dose mostly 46.1 µM), without a hit: at the highest dose activity, negative = cytotoxicity, usual class: inhibitors | 1,600 tested, 27% active; also: % is scaled to controls: 0 for no effect and ±100 for the full control effect; nearly all actives have a fitted effect of over 70% in size
# TGFb CCL64 inh: TGF-b inhibition, CCL64 orthogonal assay | shares compounds with TGFb inhibitor | CCL64 CAGA-GFP reporter, TGF-b stimulated, GFP fluorescence, 18 h | Potency, µM (top dose mostly 46.1 µM), for the others: at the highest dose activity, negative = inhibition, hits mostly inhibitors | 1,600 tested, 41% active | AID 720536; also: nearly all actives have a fitted effect of over 65% in size
# TGFb COP inh: TGF-b inhibition validated with COP promoter; HepG2 COP-GFP TGF-b reporter, GFP fluorescence, 18 h; cells stimulated by added recombinant TGF-beta; 1,600 tested, 3% active; shares compounds with TGFb inhibitor; Potency, µM (highest dose often 46.1 µM), inactives show top-dose activity, negative = inhibition, most hits filed as inhibitors; AID 720537; also: nearly all actives have a fitted effect of over 70% in size
# Active calls of the source: *; i = inactive; ? = inconclusive; . = no result shown; ! = a repeat was not active; [ ] = remark or other dose. Calls follow the shape of the dose curve; as a rule, active = well fitted curve in the direction sought with a large enough effect; inconclusive = small, poorly fitted or top-dose-only effect, or another doubt; inactive = no such curve, though single readings can be large; an effect the other way counts as inactive or inconclusive. Potency is read from the fitted curve at half-maximal effect.
SMILES,ATXN2 expr inh,S2 tox,TGFb inhibitor,GLP1R ag,HepG2 tox-1,GLP1R inv ag,TGFb confirm,HepG2 tox-2,TGFb CCL64 inh,TGFb COP inh
COC(=O)c1ccc(NC(=O)CCc2c(C)nn(-c3ccc(N4CCOCC4)nn3)c2C)cc1,34%,i,0%,.,3%,2%,.,.,.,.
Cc1ccc(N=C2C(=O)Nc3ccccc32)cc1,.,?,-1%,0%,-3%,9%,.,.,.,.
COc1ccc2[nH]c3c(C)c4ccncc4c(C)c3c2c1,2µM*,?,3.5µM*,-11%,11µM*,34%,2.3µM*,4.1µM*,2.6µM*,?
Cc1ccc(Cl)cc1N1CCN(C(=S)NCc2ccco2)CC1,-20%,i,16µM*,14%,-19%,?,16µM*,?,?,38%
Cc1ccc(NC(=O)c2cc(S(=O)(=O)NCCC3=CCCCC3)ccc2F)cc1,-14%,?,11µM*,-7%,-9%,?,18µM*,?,26µM*,36%
C=CCn1c(O)c(N=NC(=S)Nc2ccc(OC)cc2)c2ccccc21,?,?,?,-4%,-30%,?,?,?,?,-12%
O=C1N[C@@H](Cc2c[nH]c3ccccc23)COC(=O)[C@@H](Cc2ccc(F)cc2)CC/C=C/C[C@@H]1CC(=O)N(CCO)Cc1ccccc1,?,?,8.9µM*,-1%,-2%,?,5.8µM*,-8%,?,21%
Cc1cc(S(=O)(=O)NC2CC(C)(C)NC(C)(C)C2)c(Cl)cc1Cl,-6%,.,8%,-3%,-16%,?,.,.,.,.
Cc1cccc(N(C)S(=O)(=O)c2ccc(-c3cnc(C4CC4)o3)cc2)c1,.,?,7.9µM*,-1%,-2%,-72%,4.6µM*,?,6.5µM*,30%
O=C(O)CCCCNCc1ccccc1,3%,i,4%,-5%,-10%,11%,.,.,.,.
Cc1ccccc1OCc1nc(-c2ccc(NC(=O)c3ccco3)cc2)no1,-3%,?,-1%,-24%,-24%,?,.,.,.,.
CCc1ccc(NCc2cc3ccc(OC)cc3n(CC(=O)Nc3cccc(Cl)c3C)c2=O)cc1,9%,i,-1%,2%,-2%,8%,.,.,.,.
COc1ccc2cc(CNCCOCCOCCNCc3ccc4cc(OC)ccc4c3)ccc2c1,?,.,3.2µM*,-37%,4µM*,?,-108%,21µM*,4.6µM*,?
COc1cc(N(C)C)ccc1/C=C/c1ccnc2ccccc12,.,.,152%,.,-39%,.,.,.,.,.
CCC(=O)NC(c1ccco1)c1cc(Cl)c2cccnc2c1O (stereo not drawn),?,i,?,4%,-12%,7.1µM*,-30%,-25%,9.2µM*,16%
CCCn1c(=N)n(CC(=O)c2cccs2)c2ccccc21,-12%,i,4%,-4%,-24%,-10%,.,.,.,.
Cc1ccc(C(=O)C2CCN(CC(=O)Nc3nc(C)cs3)CC2)cc1,-15%,i,?,3%,-1%,?,18µM*,-13%,5%,0%
Fc1ccc(CN2CCN(C(=S)NCCc3ccccc3)CC2)c(Cl)c1,-19%,i,7.9µM*,6%,-30%,?,?,-30%,?,11%
Cc1ccc(-n2c(SCC(N)=O)nc3c(c2=O)C2(CCCC2)Cc2ccccc2-3)cc1,-24%,i,8.9µM*,-9%,11%,?,13µM*,15µM*,?,19%
COc1ccc(-c2coc3c(C(=O)NCC(C)C)cccc23)c(C)c1,-35%,i,?,-1%,-28%,?,13µM*,?,?,45%
CCN(CCC#N)c1ccc(/C=C/c2ccnc3ccccc23)cc1,.,.,?,.,-44%,.,.,.,.,.
O=C(NC(=S)Nc1ccc(Br)c(Cl)c1)C1CC1,12%,i,1.6µM*,0%,-35%,?,0.82µM*,2.1µM*,?,35%
COc1ccc(Cl)cc1NC(=O)c1c(NCc2cccs2)sc2c1CCC(C)C2 (stereo not drawn),?,?,?,.,-68%,?,.,.,.,.
Cc1onc(-c2ccccc2Cl)c1C(=O)N1CCN(c2ccccc2)CC1,-16%,i,-22%,-2%,-13%,0%,.,.,.,.
O=C(Cc1ccc(-c2ccccc2)cc1)NO,.,.,2%,.,-3%,.,.,.,.,.
COc1ccccc1CNc1ncnc2c1c(-c1ccccc1)cn2-c1cccc(C)c1,.,.,-9%,.,-26%,?,.,.,.,.
CCCC[C@H]1COCCS(=O)(=O)N1Cc1ccc(Br)cc1,-18%,i,10µM*!,16%,0%,?,?,-17%,?,16%
CCn1c(-c2ccccc2F)nc2cc(NC(C)=O)cc(C(=O)NCC3CCOCC3)c21,.,i,.,.,.,.,.,.,.,.
O=C(Nc1nnc(-c2ccc(Cl)cc2)o1)C1CCCCC1,-4%,i,15%,3%,18%,10%,.,.,.,.
